Data published in PubChem BioAssay AID1159580 (chemical genetic matrix, 2015).
“And” between values parts separate entries of the source, which are not always exact repeats. Identical values can stand only once. Screen size: about 5,500 compounds; about 2,000 (36%) were called active. About 18% were inconclusive and are not listed. No stated cut-off is given here; in the data, active means normalized growth mostly below about 0.91 (no sharp cut-off); inconclusive means no clear call, values can overlap the other calls; inactive means mostly above about 0.92. The list shows a part of the results.

Test: chemical genetic growth profiling, strain panel (AID 1159580);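 further: tested at 20 µM; growth read once vehicle control cultures reached saturation at 30 °C; 1 = growth at the plate median or of vehicle wells; lower values mean less growth of the strain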
Settings: S. cerevisiae deletion strains, growth OD

Measured: normalized growth

CCCCCC1C(=O)CCC1CC(=O)O (stereo unspecified)
inactive: locus YAL013W, strain DEP1, hits give low values 0.997 | locus YAL021C, strain ccr4, hits give low values 0.984 | locus YAL026C, strain drs2, hits give low values 0.994 | locus YAL030W, strain snc1, hits give low values 0.984 | locus YBL061C, strain skt5, hits give low values 0.988 | locus YBR009C, strain hhf1, hits give low values 1.01 | locus YBR021W, strain FUR4, hits give low values 0.991 | locus YBR023C, strain chs3, hits give low values 0.99 | locus YBR171W, strain sec66, hits give low values 1 | locus YBR229C, strain ROT2, hits give low values 1 | locus YBR231C, strain swc5, hits give low values 1 | locus YBR279W, strain paf1, hits give low values 0.98 | locus YCL011C, strain gbp2, hits give low values 0.995 | locus YCL016C, strain dcc1, hits give low values 0.98 | locus YCL029C, strain bik1, hits give low values 0.998 | locus YCL061C, strain MRC1, hits give low values 0.991 | locus YCL069W, strain vba3, hits give low values 0.995 | locus YCR088W, strain abp1, hits give low values 0.976 | locus YDL005C, strain med2, hits give low values 0.982 | locus YDL035C, strain GPR1, hits give low values 1.01 | locus YDL040C, strain nat1, hits give low values 0.995 | locus YDL074C, strain BRE1, hits give low values 1.01 | locus YDL101C, strain DUN1, hits give low values 1.01 | locus YDL134C, strain PPH21, hits give low values 1.06 | locus YDL185W, strain tfp1, hits give low values 0.974 | locus YDL192W, strain arf1, hits give low values 0.986 | locus YDR001C, strain nth1, hits give low values 0.986 | locus YDR069C, strain doa4, hits give low values 1.01 | locus YDR101C, strain arx1, hits give low values 0.99 | locus YDR137W, strain rgp1, hits give low values 0.998 | locus YDR150W, strain NUM1, hits give low values 1.02 | locus YDR159W, strain sac3, hits give low values 0.997 | locus YDR162C, strain NBP2, hits give low values 1.04 | locus YDR195W, strain ref2 0.999 | locus YDR297W, strain sur2, hits give low values 0.988 | locus YDR318W, strain mcm21, hits give low values 0.992 | locus YDR334W, strain swr1, hits give low values 0.981 | locus YDR335W, strain msn5, hits give low values 0.981 | locus YDR388W, hits give low values 0.994 | locus YDR392W, strain spt3, hits give low values 0.91 | locus YDR502C, strain sam2, hits give low values 1.01 | locus YEL003W, strain gim4, hits give low values 0.987 | locus YEL037C, strain rad23, hits give low values 0.972 | locus YEL061C, strain CIN8 (second series), hits give low values 0.984 | locus YEL061C, strain CIN8, hits give low values 1 | locus YER015W, strain faa2, hits give low values 0.983 | locus YER016W, strain bim1, hits give low values 0.984 | locus YER110C, hits give low values 0.982 | locus YER111C, strain swi4, hits give low values 0.975 | locus YER155C, strain BEM2 (second series), hits give low values 0.982 | locus YER155C, strain BEM2, hits give low values 0.989 | locus YER167W, strain BCK2, hits give low values 1.01 | locus YFR010W, strain ubp6, hits give low values 0.987 | locus YGL078C, strain dbp3, hits give low values 0.988 | locus YGL086W, strain mad1, hits give low values 0.994 | locus YGL167C, strain pmr1, hits give low values 0.986 | locus YGL173C, strain kem1, hits give low values 0.989 | locus YGL227W, strain vid30, hits give low values 0.998 | locus YGL240W, strain doc1, hits give low values 0.998 | locus YGL248W, strain PDE1, hits give low values 0.998 | locus YGL253W, strain hxk2, hits give low values 0.996 | locus YGR135W, strain pre9, hits give low values 0.994 | locus YGR252W, strain gcn5, hits give low values 0.993 | locus YHR013C, strain ard1, hits give low values 0.972 | locus YHR027C, strain rpn1, hits give low values 0.98 | locus YHR030C, strain SLT2, hits give low values 0.992 and 0.982 | locus YHR079C, strain IRE1 (second series), hits give low values 0.987 | locus YHR079C, strain IRE1, hits give low values 0.99 | locus YHR094C, strain hxt1, hits give low values 0.969 | locus YHR129C, strain ARP1, hits give low values 1 | locus YHR142W, strain chs7, hits give low values 0.973 | locus YHR200W, strain rpn10, hits give low values 0.988 | locus YIL066C, strain RNR3, hits give low values 1.03 | locus YIL073C, strain SPO22, hits give low values 1.04 | locus YIL125W, strain kgd1, hits give low values 0.985 | locus YIR030C, strain dcg1, hits give low values 0.986 | locus YJL092W, strain hpr5, hits give low values 0.983 | locus YJL095W, strain BCK1 (second series), hits give low values 0.993 | locus YJL095W, strain BCK1, hits give low values 1.05 and 0.989 | locus YJL115W, strain asf1, hits give low values 0.973 | locus YJL129C, strain trk1, hits give low values 0.961 | locus YJL134W, strain LCB3, hits give low values 0.991 | locus YJL154C, strain vps35, hits give low values 0.982 | locus YJL164C, strain tpk1, hits give low values 0.998 | locus YJL166W, strain qcr8, hits give low values 0.996 | locus YJL168C, strain set2, hits give low values 0.991 | locus YJL187C, strain SWE1 (second series), hits give low values 1.02 | locus YJL187C, strain SWE1, hits give low values 0.984 | locus YJR043C, strain POL32, hits give low values 1.03 | locus YJR066W, strain TOR1, hits give low values 0.967 | locus YKL009W, strain mrt4, hits give low values 0.972 | locus YKL068W, hits give low values 0.981 | locus YKL085W, strain MDH1 (second series), hits give low values 0.992 | locus YKL085W, strain MDH1, hits give low values 0.992 | locus YKL160W, strain elf1, hits give low values 0.978 | locus YKL190W, strain CNB1, hits give low values 1 | locus YKR001C, strain vps1, hits give low values 0.987 | locus YKR026C, strain gcn3, hits give low values 0.985 | locus YKR091W, strain srl3, hits give low values 0.98 | locus YLL001W, strain dnm1, hits give low values 0.961 | locus YLL026W, hits give low values 0.994 | locus YLL041C, strain sdh2, hits give low values 0.989 | locus YLR027C, strain aat2, hits give low values 0.984 | locus YLR039C, strain RIC1, hits give low values 1.06 | locus YLR058C, strain SHM2, hits give low values 1.01 | locus YLR102C, strain apc9, hits give low values 0.978 | locus YLR113W, strain HOG1, hits give low values 0.95 | locus YLR221C, strain rsa3, hits give low values 0.993 | locus YLR258W, strain gsy2, hits give low values 0.986 | locus YLR262C, strain YPT6 (second series), hits give low values 0.99 | locus YLR262C, strain YPT6, hits give low values 1.07 | locus YLR268W, strain sec22, hits give low values 1 | locus YLR320W, strain mms22, hits give low values 0.967 | locus YLR330W, strain CHS5, hits give low values 0.993 | locus YLR342W, strain FKS1 (second series), hits give low values 1.02 | locus YLR342W, strain FKS1, hits give low values 0.982 | locus YLR357W, strain rsc2, hits give low values 0.994 | locus YLR370C, strain arc18, hits give low values 0.983 | locus YLR371W, strain rom2, hits give low values 0.987 | locus YLR384C, strain iki3, hits give low values 0.978 | locus YLR418C, strain cdc73, hits give low values 0.989 | locus YML016C, strain PPZ1, hits give low values 0.995 | locus YML032C, strain rad52, hits give low values 0.987 | locus YML120C, strain ndi1, hits give low values 0.99 | locus YML124C, strain tub3, hits give low values 0.985 | locus YMR058W, strain fet3, hits give low values 0.983 | locus YMR078C, strain ctf18, hits give low values 1.01 | locus YMR125W, strain sto1, hits give low values 0.965 | locus YMR129W, hits give low values 0.989 | locus YMR205C, strain PFK2, hits give low values 0.969 | locus YMR223W, strain ubp8, hits give low values 0.994 | locus YMR231W, strain pep5, hits give low values 0.983 | locus YMR307W, strain GAS1, hits give low values 1.06 | locus YNL067W, strain RPL9B, hits give low values 1.04 | locus YNL071W, strain lat1, hits give low values 0.99 | locus YNL128W, strain TEP1, hits give low values 1 | locus YNL183C, strain NPR1, hits give low values 0.931 | locus YNL209W, strain ssb2, hits give low values 0.995 | locus YNL233W, strain BNI4, hits give low values 1.03 | locus YNL248C, strain rpa49, hits give low values 0.99 | locus YNL250W, strain rad50, hits give low values 0.976 | locus YNL271C, strain bni1, hits give low values 0.969 | locus YNL298W, strain CLA4, hits give low values 0.968 | locus YNL307C, strain MCK1, hits give low values 0.989 | locus YNL322C, strain KRE1 (second series), hits give low values 0.972 | locus YNR049C, strain mso1, hits give low values 0.984 | locus YNR052C, strain pop2, hits give low values 0.975 | locus YOL006C, strain TOP1, hits give low values 1.02 | locus YOL012C, strain htz1 1.21 | locus YOL147C, strain pex11, hits give low values 0.986 | locus YOR001W, strain rrp6, hits give low values 0.997 | locus YOR061W, strain CKA2, hits give low values 0.996 | locus YOR069W, strain VPS5, hits give low values 0.993 | locus YOR070C, strain gyp1, hits give low values 0.99 | locus YOR080W, strain dia2, hits give low values 0.987 | locus YOR083W, strain WHI5, hits give low values 0.959 | locus YOR106W, strain vam3, hits give low values 0.987 | locus YOR136W, strain idh2, hits give low values 0.982 | locus YOR144C, strain elg1, hits give low values 0.994 | locus YOR184W, strain ser1, hits give low values 1.02 | locus YOR231W, strain MKK1, hits give low values 1.01 | locus YOR265W, strain rbl2, hits give low values 0.989 | locus YOR270C, strain vph1, hits give low values 0.961 | locus YOR290C, strain snf2, hits give low values 0.916 | locus YOR316C, strain cot1, hits give low values 0.981 | locus YPL051W, strain arl3, hits give low values 0.982 | locus YPL055C, strain LGE1, hits give low values 1.06 | locus YPL078C, strain atp4, hits give low values 0.979 | locus YPL106C, strain sse1, hits give low values 0.99 | locus YPL240C, strain hsp82, hits give low values 0.985 | locus YPL256C, strain CLN2, hits give low values 0.964 | locus YPR119W, strain clb2, hits give low values 0.988 | locus YPR141C, strain kar3, hits give low values 0.981 | locus YPR163C, strain tif3, hits give low values 0.978 | locus YPR167C, strain met16, hits give low values 0.997 | strain wtn01, hits give low values 1.01
